Test results published in the supplement of paper PMC10338343.
± gives the standard deviation.

Key:
[1] = test system: MILI (PIWIL2) piRISC loaded with L1MC piRNA (26 nt); experiment: pre-steady-state target cleavage rate (min^-1); guide: L1MC piRNA 5'p-UAACUAAAUACUAUGCAAGCUGUAGG; higher = faster piRNA-guided slicing of the target
How it was run: (§1)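 Cleave-'n-Seq: a transcribed, DNA-blocked target RNA library (0.1 nM) was mixed with 1 nM active affinity-purified piRISC carrying one synthetic guide, with or without 500 nM GTSF1 partner protein, in HEPES–potassium acetate buffer at 33 °C for 0–8 or 0–960 min. Uncleaved targets were sequenced and normalised to depth and to weakly complementary targets. Three trials were pooled, and k3 was capped at 0.0001 min^-1. The pre-steady-state cleavage rate came from a burst-and-steady-state fit.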

[2] = test system: EfPiwi piRISC loaded with L1MC piRNA (26 nt); experiment: pre-steady-state target cleavage rate (min^-1); auxiliary factor: 500 nM Ephydatia muelleri Gtsf1; guide: L1MC piRNA 5'p-UAACUAAAUACUAUGCAAGCUGUAGG; MIWI and MILI are mouse PIWI proteins and EfPiwi is from a freshwater sponge; tags in brackets are library labels; higher = faster piRNA-guided slicing of the target
How it was run: as §1

[3] = auxiliary factor: 500 nM mouse GTSF1
[4] = auxiliary factor: none (no GTSF1)

In the case of UCCUGCUACAGCUUGCUUACUAUUUAGUUA, the “pre-steady-state target cleavage rate” value [1, 3] is reported as 0.114 ± 0.016, the “pre-steady-state target cleavage rate” value [1, 4] is reported as 0.00371 ± 0.0023 and the “pre-steady-state target cleavage rate” value [2] is reported as 0.0113 ± 0.005.
UCCUCCUACAGCGUGCAUAGUAUUUAGUUA was tested, and the “pre-steady-state target cleavage rate” value [1, 3] was 0.309 ± 0.021, the “pre-steady-state target cleavage rate” value [1, 4] was 0.00999 ± 0.003 and the “pre-steady-state target cleavage rate” value [2] was 0.1 ± 0.026.
In the case of UCCUGGAUCAGCUUGCAUAGUAUUAUAGUUA, the “pre-steady-state target cleavage rate” value [1, 3] is reported as 0.283 ± 0.022, the “pre-steady-state target cleavage rate” value [1, 4] is reported as 0.00669 ± 0.0028 and the “pre-steady-state target cleavage rate” value [2] is reported as 0.0796 ± 0.024.
UCCUCCUACAGCUCUGCAUAGUAUUUAGUUA was tested, and the “pre-steady-state target cleavage rate” value [1, 3] was 0.276 ± 0.014, the “pre-steady-state target cleavage rate” value [1, 4] was 0.00692 ± 0.0018 and the “pre-steady-state target cleavage rate” value [2] was 0.0445 ± 0.014.
UCCUGGAUGAGCUUGCAUAGUAUUGAGUUA was tested, and the “pre-steady-state target cleavage rate” value [1, 3] was 0.164 ± 0.036, the “pre-steady-state target cleavage rate” value [1, 4] was 0.00369 ± 0.0027 and the “pre-steady-state target cleavage rate” value [2] was 0.00461 ± 0.0019.
With UCCUGGAUCAGGUUGCAUUGUAUUUAGUUA the “pre-steady-state target cleavage rate” value [1, 3] was 0.115 ± 0.0091, the “pre-steady-state target cleavage rate” value [1, 4] was 0.00671 ± 0.0024 and the “pre-steady-state target cleavage rate” value [2] was 0.00567 ± 0.0021.
In the case of UCCUGGAUGAGCUUGCAUAGUACUUUAGUUA, the “pre-steady-state target cleavage rate” value [1, 3] is reported as 0.0613 ± 0.0089, the “pre-steady-state target cleavage rate” value [1, 4] is reported as 0.00632 ± 0.0026 and the “pre-steady-state target cleavage rate” value [2] is reported as 0.00806 ± 0.003.
In the case of UCCUGCAUACAGCUUGCAUAGUAUUUAGUUA, the “pre-steady-state target cleavage rate” value [1, 3] is reported as 0.554 ± 0.047, the “pre-steady-state target cleavage rate” value [1, 4] is reported as 0.0104 ± 0.0034 and the “pre-steady-state target cleavage rate” value [2] is reported as 0.11 ± 0.032.
In the case of UCCUGCUACAGCUUGCAUUGUAUUUAGUUA, the “pre-steady-state target cleavage rate” value [1, 3] is reported as 0.248 ± 0.022, the “pre-steady-state target cleavage rate” value [1, 4] is reported as 0.0081 ± 0.0028 and the “pre-steady-state target cleavage rate” value [2] is reported as 0.00662 ± 0.0024.
In the case of UCCUGGUACAGCUUGGUUAGUAUUUAGUUA, the “pre-steady-state target cleavage rate” value [1, 3] is reported as 0.192 ± 0.023, the “pre-steady-state target cleavage rate” value [1, 4] is reported as 0.0135 ± 0.0038 and the “pre-steady-state target cleavage rate” value [2] is reported as 0.00478 ± 0.0032.
In the case of UCCUGGAACAGCAUGCAUUGUAUUUAGUUA, the “pre-steady-state target cleavage rate” value [1, 3] is reported as 0.204 ± 0.016, the “pre-steady-state target cleavage rate” value [1, 4] is reported as 0.00901 ± 0.0024 and the “pre-steady-state target cleavage rate” value [2] is reported as 0.00504 ± 0.002.
With UCCUGGAUGUGGUUGCAUAGUUUUUAGUUA the “pre-steady-state target cleavage rate” value [1, 3] was 0.0125 ± 0.0086, the “pre-steady-state target cleavage rate” value [1, 4] was 0.00954 ± 0.0033 and the “pre-steady-state target cleavage rate” value [2] was 0.00827 ± 0.0052.
With UCCUGGAUGAGCUUGCAUAGUAUCUAGUUA the “pre-steady-state target cleavage rate” value [1, 3] was 0.131 ± 0.019, the “pre-steady-state target cleavage rate” value [1, 4] was 0.00451 ± 0.0026 and the “pre-steady-state target cleavage rate” value [2] was 0.00844 ± 0.003.
With UCCUGGAUCAGCUUGCAUAGUAAUAAGUUA the “pre-steady-state target cleavage rate” value [1, 3] was 0.189 ± 0.019, the “pre-steady-state target cleavage rate” value [1, 4] was 0.00409 ± 0.0028 and the “pre-steady-state target cleavage rate” value [2] was 0.00234 ± 0.0018.
With UCCUGGUACAGCUUGCAUAGUAAUUAGUUA the “pre-steady-state target cleavage rate” value [1, 3] was 0.317 ± 0.034, the “pre-steady-state target cleavage rate” value [1, 4] was 0.00595 ± 0.0029 and the “pre-steady-state target cleavage rate” value [2] was 0.00654 ± 0.0025.
With UCCUCCUACAGCUUGCAUAGUAGUUUAGUUA the “pre-steady-state target cleavage rate” value [1, 3] was 0.23 ± 0.022, the “pre-steady-state target cleavage rate” value [1, 4] was 0.007 ± 0.0022 and the “pre-steady-state target cleavage rate” value [2] was 0.0131 ± 0.0052.
For UCCUGGAUGUGCUUGCAUAGUAUUUGGUUA, the “pre-steady-state target cleavage rate” value [1, 3] was 0.131 ± 0.013, the “pre-steady-state target cleavage rate” value [1, 4] was 0.01 ± 0.0034 and the “pre-steady-state target cleavage rate” value [2] was 0.00579 ± 0.003.
